The sample as a whole holds a higher share of the strongest signals than the screen did.
Key:
Assay in all cases: glycan array binding signal (z-score within array); higher = stronger binding
Conditions in all cases: glycan notation: IUPAC condensed, linker removed
[1] = target: Fuc(a1-2)[GalNAc(a1-3)]Gal(b1-3)GlcNAc(b1-3)GalNAc
Method in brief: (§1)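 Arrays were curated from the Consortium for Functional Glycomics database, 3228 in total, and kept only where the protein sequence was available. Binding is expressed as a within-array Z-score. This score was averaged across arrays of the same protein sequence at different concentrations or buffers and across linkers, and negative values can be read as non-binding.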

[2] = target: Fuc(a1-2)[GalNAc(a1-3)]Gal(b1-4)Glc
Method in brief: as §1

[3] = target: Fuc(a1-3)[Gal3S(b1-4)]GlcNAc6S
Method in brief: as §1

[4] = target: Gal(a1-3)Gal(b1-4)GlcNAc
Method in brief: as §1

[5] = target: Gal(a1-6)Glc
Method in brief: as §1

[6] = target: Gal(b1-3)GlcNAc(a1-6)Gal(b1-4)GlcNAc
Method in brief: as §1

[7] = target: Gal(b1-3)[Fuc(a1-4)]GlcNAc(b1-6)GalNAc
Method in brief: as §1

[8] = target: Gal(b1-4)Glc
Method in brief: as §1

[9] = target: Gal(b1-4)GlcNAc(b1-2)Man(a1-3)[Gal(b1-4)GlcNAc(b1-2)Man(a1-6)][GlcNAc(b1-4)]Man(b1-4)GlcNAc(b1-4)[Fuc(a1-6)]GlcNAc
Method in brief: as §1

[10] = target: Gal(b1-4)GlcNAc(b1-2)Man(a1-6)[GlcNAc(b1-2)Man(a1-3)]Man(b1-4)GlcNAc(b1-4)GlcNAc
Method in brief: as §1

[11] = target: Gal(b1-4)GlcNAc(b1-2)Man(a1-6)[Man(a1-3)]Man(b1-4)GlcNAc(b1-4)GlcNAc
Method in brief: as §1

[12] = target: Gal(b1-4)GlcNAc(b1-2)[Gal(b1-4)GlcNAc(b1-6)]Man(a1-6)[Gal(b1-4)GlcNAc(b1-2)Man(a1-3)]Man(b1-4)GlcNAc(b1-4)GlcNAc
Method in brief: as §1

[13] = target: Gal(b1-4)GlcNAc(b1-3)Gal(b1-4)GlcNAc
Method in brief: as §1

[14] = target: Gal(b1-4)GlcNAc(b1-3)Gal(b1-4)GlcNAc(b1-2)Man(a1-3)[Gal(b1-4)GlcNAc(b1-3)Gal(b1-4)GlcNAc(b1-2)Man(a1-6)]Man(b1-4)GlcNAc(b1-4)GlcNAc
Method in brief: as §1

[15] = target: Gal(b1-4)GlcNAc(b1-3)Gal(b1-4)GlcNAc(b1-2)[Gal(b1-4)GlcNAc(b1-3)Gal(b1-4)GlcNAc(b1-6)]Man(a1-6)[Gal(b1-4)GlcNAc(b1-3)Gal(b1-4)GlcNAc(b1-2)Man(a1-3)]Man(b1-4)GlcNAc(b1-4)[Fuc(a1-6)]GlcNAc
Method in brief: as §1

[16] = target: Gal(b1-4)GlcNAc(b1-3)Gal(b1-4)GlcNAc(b1-3)Gal(b1-4)GlcNAc(b1-2)[Gal(b1-4)GlcNAc(b1-3)Gal(b1-4)GlcNAc(b1-3)Gal(b1-4)GlcNAc(b1-6)]Man(a1-6)[Gal(b1-4)GlcNAc(b1-3)Gal(b1-4)GlcNAc(b1-3)Gal(b1-4)GlcNAc(b1-2)Man(a1-3)]Man(b1-4)GlcNAc(b1-4)[Fuc(a1-6)]GlcNAc
Method in brief: as §1

[17] = target: Gal(b1-4)GlcNAc(b1-3)Gal(b1-4)GlcNAc(b1-3)Gal(b1-4)GlcNAc(b1-3)Gal(b1-4)GlcNAc(b1-2)Man(a1-3)[Gal(b1-4)GlcNAc(b1-3)Gal(b1-4)GlcNAc(b1-3)Gal(b1-4)GlcNAc(b1-3)Gal(b1-4)GlcNAc(b1-2)Man(a1-6)]Man(b1-4)GlcNAc(b1-4)GlcNAc
Method in brief: as §1

[18] = target: Gal(b1-4)GlcNAc(b1-3)Gal(b1-4)GlcNAc(b1-3)Gal(b1-4)GlcNAc(b1-3)Gal(b1-4)GlcNAc(b1-2)[Gal(b1-4)GlcNAc(b1-3)Gal(b1-4)GlcNAc(b1-3)Gal(b1-4)GlcNAc(b1-3)Gal(b1-4)GlcNAc(b1-6)]Man(a1-6)[Gal(b1-4)GlcNAc(b1-3)Gal(b1-4)GlcNAc(b1-3)Gal(b1-4)GlcNAc(b1-3)Gal(b1-4)GlcNAc(b1-2)Man(a1-3)]Man(b1-4)GlcNAc(b1-4)[Fuc(a1-6)]GlcNAc
Method in brief: as §1

[19] = target: Gal(b1-4)GlcNAc(b1-3)Gal(b1-4)GlcNAc(b1-3)Gal(b1-4)GlcNAc(b1-3)Gal(b1-4)GlcNAc(b1-3)Gal(b1-4)GlcNAc(b1-2)Man(a1-3)[Gal(b1-4)GlcNAc(b1-3)Gal(b1-4)GlcNAc(b1-3)Gal(b1-4)GlcNAc(b1-3)Gal(b1-4)GlcNAc(b1-3)Gal(b1-4)GlcNAc(b1-2)Man(a1-6)]Man(b1-4)GlcNAc(b1-4)GlcNAc
Method in brief: as §1

[20] = target: Gal(b1-4)GlcNAc(b1-3)Gal(b1-4)GlcNAc(b1-3)Gal(b1-4)GlcNAc(b1-3)Gal(b1-4)GlcNAc(b1-3)Gal(b1-4)GlcNAc(b1-2)Man(a1-3)[Gal(b1-4)GlcNAc(b1-3)Gal(b1-4)GlcNAc(b1-3)Gal(b1-4)GlcNAc(b1-3)Gal(b1-4)GlcNAc(b1-3)Gal(b1-4)GlcNAc(b1-2)Man(a1-6)]Man(b1-4)GlcNAc(b1-4)[Fuc(a1-6)]GlcNAc
Method in brief: as §1

[21] = target: Gal(b1-4)GlcNAc(b1-3)Gal(b1-4)GlcNAc(b1-3)Gal(b1-4)GlcNAc(b1-3)Gal(b1-4)GlcNAc(b1-3)Gal(b1-4)GlcNAc(b1-2)[Gal(b1-4)GlcNAc(b1-3)Gal(b1-4)GlcNAc(b1-3)Gal(b1-4)GlcNAc(b1-3)Gal(b1-4)GlcNAc(b1-3)Gal(b1-4)GlcNAc(b1-6)]Man(a1-6)[Gal(b1-4)GlcNAc(b1-3)Gal(b1-4)GlcNAc(b1-3)Gal(b1-4)GlcNAc(b1-3)Gal(b1-4)GlcNAc(b1-3)Gal(b1-4)GlcNAc(b1-2)Man(a1-3)]Man(b1-4)GlcNAc(b1-4)[Fuc(a1-6)]GlcNAc
Method in brief: as §1

[22] = target: Gal(b1-4)GlcNAc(b1-6)Gal(b1-4)GlcNAc
Method in brief: as §1

[23] = target: Gal(b1-4)GlcNAc(b1-6)GalNAc
Method in brief: as §1

[24] = target: Gal3S4S(b1-4)GlcNAc
Method in brief: as §1

[25] = target: Gal6S(b1-4)Glc
Method in brief: as §1

[26] = target: Gal6S(b1-4)Glc6S
Method in brief: as §1

[27] = target: Gal6S(b1-4)GlcNAc
Method in brief: as §1

[28] = target: Gal6S(b1-4)GlcNAc6S
Method in brief: as §1

[29] = target: GalNAc(a1-3)GalNAc(b1-3)Gal(a1-4)Gal(b1-4)Glc
Method in brief: as §1

[30] = target: GalNAc(b1-4)GlcNAc
Method in brief: as §1

[31] = target: Fuc(a1-2)[Gal(a1-3)]Gal(b1-4)Glc
Method in brief: as §1

[32] = target: Fuc(a1-2)[GalNAc(a1-3)]Gal
Method in brief: as §1

[33] = target: Fuc(a1-2)[GalNAc(a1-3)]Gal(b1-4)GlcNAc
Method in brief: as §1

[34] = target: Fuc(a1-2)[GalNAc(a1-3)]Gal(b1-4)[Fuc(a1-3)]GlcNAc
Method in brief: as §1

[35] = target: Fuc(a1-2)[GalNAc(a1-4)]Gal(b1-4)GlcNAc
Method in brief: as §1

[36] = target: Fuc(a1-3)[Gal(b1-4)]GlcNAc(b1-2)Man(a1-3)[Fuc(a1-3)[Gal(b1-4)]GlcNAc(b1-2)Man(a1-6)]Man(b1-4)GlcNAc(b1-4)GlcNAc
Method in brief: as §1

[37] = target: Fuc(a1-3)[Gal(b1-4)]GlcNAc(b1-4)Gal(b1-4)[Fuc(a1-3)]GlcNAc(b1-4)Gal(b1-4)[Fuc(a1-3)]GlcNAc
Method in brief: as §1

[38] = target: Fuc(b1-3)GlcNAc
Method in brief: as §1

[39] = target: GlcA(b1-3)Gal
Method in brief: as §1

[40] = target: GlcNAc(b1-6)GalNAc
Method in brief: as §1

[41] = target: GlcNAc3Prop(b1-4)GlcNAc
Method in brief: as §1

[42] = target: Man(b1-4)GlcNAc
Method in brief: as §1

[43] = target: Neu5Ac(a2-3)Gal(b1-4)[Fuc(a1-3)]GlcNAc(b1-3)Gal(b1-4)[Fuc(a1-3)]GlcNAc(b1-3)Gal(b1-4)[Fuc(a1-3)]GlcNAc
Method in brief: as §1

[44] = target: Neu5Ac(a2-8)Neu5Ac(a2-8)Neu5Ac
Method in brief: as §1

[45] = target: Neu5Gc(a2-3)Gal(b1-4)Glc
Method in brief: as §1

B1: Epa23 (Candida glabrata) (protein)
chain: MGSSHHHHHHSSGLVPRGSHMIPNPFEGTINNFPSGCSPNHGLYNRGLTMELYNYSYIHPQSIQSYFNTSTLKKMEKGQCWDPSYLDVNYPRTGYKTHNRFAKVNGIDGILDFEFNPTRSCVPSKGQLPQNYNYPLQFTLSNFTMLLYGYFKPKVTAKHTFTIFADDLLFLNFGAGNAFDCCQQQDTIDDFGNYQAYALWGSDTQQNTLTVNLDANIYYPIRMFYNNRDFKGALNMYFTTDESNTKINDFSGYLFNIPDSSEGCPAHISYETECGNVSG
glycan array binding signal (z-score) [1]: -0.229 | glycan array binding signal (z-score) [2]: -0.234 | glycan array binding signal (z-score) [3]: -0.161 | glycan array binding signal (z-score) [4]: -0.008 | glycan array binding signal (z-score) [5]: -0.007 | glycan array binding signal (z-score) [6]: -0.078 | glycan array binding signal (z-score) [7]: -0.177 | glycan array binding signal (z-score) [8]: -0.134 | glycan array binding signal (z-score) [9]: -0.232 | glycan array binding signal (z-score) [10]: -0.223 | glycan array binding signal (z-score) [11]: -0.182 | glycan array binding signal (z-score) [12]: 0.12 | glycan array binding signal (z-score) [13]: 0.139 | glycan array binding signal (z-score) [14]: 0.484 | glycan array binding signal (z-score) [15]: 2.44 | glycan array binding signal (z-score) [16]: 3.33 | glycan array binding signal (z-score) [17]: 2.62 | glycan array binding signal (z-score) [18]: 3.79 | glycan array binding signal (z-score) [19]: 3.01 | glycan array binding signal (z-score) [20]: 2.83 | glycan array binding signal (z-score) [21]: 4.71 | glycan array binding signal (z-score) [22]: 1.43 | glycan array binding signal (z-score) [23]: 0.008 | glycan array binding signal (z-score) [24]: -0.241 | glycan array binding signal (z-score) [25]: 6.7 | glycan array binding signal (z-score) [26]: 11.8 | glycan array binding signal (z-score) [27]: 5.69 | glycan array binding signal (z-score) [28]: 13.5 | glycan array binding signal (z-score) [29]: -0.137 | glycan array binding signal (z-score) [30]: -0.168

B2: GH98CBM (Clostridium perfringens) (protein)
chain: EVYALEESRDVYLSDLDWLNATHGDDTKSKIVQKNHPFTPGNNNQSTKISLKMEDGSISEFEKGLGTIAGSPSTITYDISGAGVTKFFSYLGIDRSANPINEQYAKVDKIEVVVDGKVIYSTINQFPNGLTYETPAIKVDLNIPENAKRLQLKSYAGEKTWGDEVVYADAKFTAKGDFVN
glycan array binding signal (z-score) [31]: 2.19 | glycan array binding signal (z-score) [32]: 4.81 | glycan array binding signal (z-score) [2]: 6.66 | glycan array binding signal (z-score) [33]: 8.52 | glycan array binding signal (z-score) [34]: 5.47 | glycan array binding signal (z-score) [35]: -0.209 | glycan array binding signal (z-score) [36]: 0.041 | glycan array binding signal (z-score) [37]: -0.235 | glycan array binding signal (z-score) [38]: 0.118 | glycan array binding signal (z-score) [39]: -0.196 | glycan array binding signal (z-score) [40]: -0.22 | glycan array binding signal (z-score) [41]: -0.189 | glycan array binding signal (z-score) [42]: -0.183 | glycan array binding signal (z-score) [43]: -0.233 | glycan array binding signal (z-score) [44]: -0.247 | glycan array binding signal (z-score) [45]: -0.107

Source: the supplement of paper PMC8728848
